High-throughput results: PubChem BioAssay, several laboratories
SMARCA2 act – SMARCA2 function activation, primary screen | activation, % at 9.1 µM | MG213 cells, MMTV-luciferase reporter, dexamethasone, overnight | AID 652017 | 370,000 compounds, 1% hits; in the data active = activation above about 7.8%;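 also: 0% = vehicle wells and 100% = reference activator wells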
697 NFkB inh – inhibitors of the PMA/ionomycin-induced NF-kB reporter in 697 B cells | 697 B-cell NF-kB luciferase reporter, 16 h | inhibition, % at 4 µM | 330,000 compounds, 0.33% hits | AID 435022; in the data active = inhibition above about 35%
esBAF inh – SWI/SNF esBAF complex inhibition | mouse ES cells, Bmi1-luciferase knock-in reporter, 24 h; 100% = twice the neutral-well signal | reporter increase, % at 12.5 µM | 350,000 compounds, 2% hits | AID 602393; in the data active = activation above about 40%;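 also: 0% = median of the plate's neutral control wells and 100% = double that signal; a rise in the Bmi1 reporter signal indicates esBAF inhibition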
Gli-Sufu antag – blocks Gli-Sufu signaling in a luciferase reporter. Sufu-KO-LIGHT fibroblasts, Gli luciferase reporter luminescence. inhibition, % at 5 µM. 340,000 compounds, 0.74% hits. AID 588413;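 active = inhibition above about 55%, limit read from the data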;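 also: 0% = DMSO-treated cells and 100% = wells with medium but no cells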
Jurkat NFkB inh – lowers PMA/ionomycin-induced NF-kB signal in Jurkat cells; inhibition, % at 4 µM; 330,000 compounds, 0.53% hits; AID 435003; PMA/ionomycin-induced NF-kB luciferase reporter, luminescence; in the data active = inhibition above about 50%
SMARCA2 conf – confirmation of SMARCA2 (BRM) function activators; 3,500 compounds, 30% hits; MG213 cells, MMTV-luciferase with dexamethasone, luminescence, overnight; MG213 cells expressing E1A, Rb sequestered; DMSO wells 0%, reference activator 100%; activation, % at 9.1 µM; shares compounds with SMARCA2 act;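 active = activation above its plate's cutoff, the mean activation of tested wells plus 3 SD, cut at about 7.9% in these data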
GAL4-VP16 Luc – activates GAL4-VP16 luciferase, flagging SMARCA2 activator hits | 3,500 compounds, 41% hits | shares compounds with SMARCA2 act | activation, % at 9.1 µM | HEK293 GAL4-VP16 pG5luc reporter, luciferase luminescence; scaled: DMSO wells 0%, SAHA wells 100% | AID 686939;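 active = activation above the solvent-only control well mean plus 3 SD, averaged across control plates, cut at about 5.2% in these data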
* hit, by the source's call; ? = inconclusive; . = no result shown. Hits are enriched below; roughly 3.3% of the tested compounds scored in any of these assays.

SMILES	SMARCA2 act	697 NFkB inh	esBAF inh	Gli-Sufu antag	Jurkat NFkB inh	SMARCA2 conf	GAL4-VP16 Luc
C[C@@H]1CCCCO[C@H](CN(C)Cc2ccc(C(F)(F)F)cc2)[C@H](C)CN([C@H](C)CO)C(=O)c2cc(NS(=O)(=O)c3cn(C)cn3)ccc2O1	.	.	-5	.	.	.	.
Cc1[nH]c2c(ccc3cccnc32)c1C	-4	-8	.	-16	-16	.	.
CNc1cc([N+](=O)[O-])ccc1N/C=C/C(=O)c1cccs1	6	1	14	24	-11	.	.
COCC#Cc1ccc2c(c1)O[C@@H](CN(C)S(=O)(=O)c1cccc(OC)c1)[C@@H](C)CN([C@@H](C)CO)S2(=O)=O	.	.	-2	.	.	.	.
O=C(Nc1cc(F)ccc1F)N1C[C@@H]2[C@H](c3ccccc31)[C@@H](CO)N2C(=O)c1ccccc1	.	.	2	.	.	.	.
CN(C)C(=O)c1ccc(-c2ccc3c(c2)[C@@H]2[C@@H](CCN2S(=O)(=O)c2cn(C)cn2)[C@H](CO)N3)cc1	.	.	4	.	.	.	.
CN(C(=O)c1cc2sccc2n1C)C1CCCCC1	8.9*	-82	37	-55	-85	2	7.5*
COc1ccc(C(C(=O)N(C)C2CCCC2)N(Cc2ccc(F)cc2)C(=O)c2cc(C)[nH]n2)cc1OC (configuration not stated)	11*	.	.	.	.	4	0
COc1ccc(C(=O)NC(=S)NNC(=O)c2cnccn2)cc1	33*	8	.	6	17	-3	1
C[C@@H]1CCCCO[C@@H](CN(C)C(=O)C2CCCCC2)[C@H](C)CN([C@@H](C)CO)C(=O)c2cc(NC(=O)c3ccncc3)ccc2O1	.	.	28	.	.	.	.
O=C(NCCc1ccccc1)c1cnc2sccn2c1=O	9.6*	-80	9	-50	-58	8.3*	9.4*
CC(=O)N(C)C[C@@H]1Oc2cc(C#Cc3cccnc3)ccc2S(=O)(=O)N([C@H](C)CO)C[C@H]1C	.	.	-1	.	.	.	.
CSc1ccccc1NC(=O)c1cc(-c2ccc3c(c2)OCO3)on1	10*	-59	48*	-29	-65	6	2
CNc1cccc(-c2ccc(C(=O)N3CCOCC3)cc2)n1	10*	.	27	.	.	8	0
CC(C)NC(=O)C1(C#N)C=C1c1ccccc1 (configuration not stated)	9.4*	.	.	.	.	3	-1
COc1ccc(N=Nc2ccc(N)nc2N)cc1	12*	-208	17	-117	-148	11*	20*
COc1cccc(CNC(=O)COC(=O)c2nc(Cl)c(Cl)c(Cl)c2Cl)c1	17*	-7	-5	-1	8	26*	2
CN(CC(=O)Nc1ccccc1Cl)C(=O)COC(=O)c1nc(Cl)c(Cl)c(Cl)c1Cl	22*	-15	.	-1	11	8.2*	1
Clc1ccccc1OCc1nc(-c2ccccn2)no1	12*	-204	0	-118	-101	15*	8.7*
Cc1ccc(CSc2nnc(Nc3ccc(C)cc3)s2)cc1	-6	2	-1	-2	19	.	.
COc1ccc(-c2cnc3c(NC=O)cc(-c4cccc(NS(C)(=O)=O)c4)cn23)cc1OC	36*	.	-62	.	.	36*	7.8*
C[C@H](CO)N1C[C@H](C)[C@@H](CN(C)C(=O)c2cccc(F)c2)Oc2ncc(-c3cncnc3)cc2C1=O	.	.	9	.	.	.	.
COc1ccc(Oc2nc(-c3ccccn3)nc3ccccc23)cc1	8.3*	-30	.	-16	-8	-6	-2
COc1ccccc1OCCSc1nnnn1-c1ccc(C)cc1	9.0*	-17	32	-29	-17	0	3
COc1cc2c(C#CCCO)c(-c3ccsc3)oc(=O)c2cc1OC	9.3*	-11	-13	-6	-2	11*	2
SMILES	SMARCA2 act	697 NFkB inh	esBAF inh	Gli-Sufu antag	Jurkat NFkB inh	SMARCA2 conf	GAL4-VP16 Luc
COc1ccccc1-c1csc(C(NC(C)=O)c2cccc(F)c2)n1 (configuration not stated)	8.4*	.	0	.	.	3	1
COc1ccc(NC(=O)CC2C(=O)NCCN2C(=O)c2ccc(N(C)C)cc2)cc1 (configuration not stated)	0	19	.	2	-3	.	.
Cc1ccc(C(=O)c2cnc3cc4c(cc3c2S(=O)(=O)c2ccccc2)OCCO4)cc1	9.5*	-108	118*	-17	-33	0	5.5*
O=C(NCc1ccncn1)[C@@H]1[C@@H](CO)[C@@H]2Cn3c(ccc(-c4ccccc4)c3=O)[C@@H]2N1CC1CC1	.	.	0	.	.	.	.
Cc1ccc(-c2cccc(NC(=O)C3C4C=CC(C4)C3C(=O)O)c2)o1 (configuration not stated)	9.4*	-3	40	-7	13	1	0
CCOc1cc(C2NN=C(c3ccccc3)S2)ccc1OCc1ccc(F)cc1 (configuration not stated)	14*	-180	?	-83	-111	-3	9.3*
Cc1noc(C)c1NC(=O)Nc1ccc2c(c1)C(=O)N([C@H](C)CO)C[C@H](C)[C@H](CN(C)Cc1ccc3c(c1)OCO3)O2	.	.	4	.	.	.	.
N#Cc1c2n(c3c(=S)nc[nH]c13)CCCCC2	0	-18	.	-12	-3	.	.
C[C@@H]1CN([C@H](C)CO)C(=O)c2ccccc2-c2ccccc2CO[C@H]1CN(C)C(=O)Nc1ccc(F)cc1	.	.	7	.	.	.	.
CSc1ccc(-c2cc(=O)c3ccccc3o2)cc1	12*	-170	40	-42	-97	6	12*
COc1ccc2oc3c(ccc[n+]3C)c(=O)c2c1	0	.	.	.	.	.	.
CCNC(=O)[C@@H]1[C@@H](CO)[C@@H]2Cn3c(ccc(-c4ccc(F)cc4)c3=O)[C@H]1N2C(=O)C1CC1	.	.	0	.	.	.	.
O=C(COC(=O)c1cccnc1Cl)Nc1nc(-c2ccccc2)cs1	9.9*	-18	.	-13	-5	1	2
CCOC(=O)c1sc(NC(=O)c2ccccc2OC)nc1C	-1	-93	-15	-82	-76	.	.
Cc1ccc(N/C=C/C(=O)c2ccc(C)cc2)cc1	7	-135	2	-82	-142	.	.
C[C@H](CO)N1C[C@H](C)[C@@H](CN(C)C(=O)Nc2ccc(F)cc2)Oc2ccc(NS(=O)(=O)c3ccc(F)cc3)cc2C1=O	.	.	-5	.	.	.	.
Cc1ccc(O)c(N=CC2=C(O)c3ccccc3C2=O)c1	8.4*	14	78*	9	23	19*	14*
C[C@@H]1CCCCO[C@H](CN(C)S(=O)(=O)c2ccccc2)[C@H](C)CN([C@@H](C)CO)C(=O)c2cc(NC(=O)c3ccncc3)ccc2O1	.	.	5	.	.	.	.
COc1ccc(S(=O)(=O)Nc2ccc3c(c2)CC(=O)N([C@H](C)CO)C[C@H](C)[C@@H](CN(C)S(=O)(=O)c2c(C)noc2C)O3)cc1	.	.	3	.	.	.	.
